D3 antag: antagonists of human D3 dopamine receptor | max response, negative = inhibition, % | P35462 | D3R cells, DiscoveRx beta-arrestin luminescence, antagonist mode; active compounds read low | actives 2.5% (n = 360,000) | AID 652054; in the data active = max response below about -50%; inconclusive = no clear call, values can overlap the other calls
Target sequence (P35462 whole entry, looked up): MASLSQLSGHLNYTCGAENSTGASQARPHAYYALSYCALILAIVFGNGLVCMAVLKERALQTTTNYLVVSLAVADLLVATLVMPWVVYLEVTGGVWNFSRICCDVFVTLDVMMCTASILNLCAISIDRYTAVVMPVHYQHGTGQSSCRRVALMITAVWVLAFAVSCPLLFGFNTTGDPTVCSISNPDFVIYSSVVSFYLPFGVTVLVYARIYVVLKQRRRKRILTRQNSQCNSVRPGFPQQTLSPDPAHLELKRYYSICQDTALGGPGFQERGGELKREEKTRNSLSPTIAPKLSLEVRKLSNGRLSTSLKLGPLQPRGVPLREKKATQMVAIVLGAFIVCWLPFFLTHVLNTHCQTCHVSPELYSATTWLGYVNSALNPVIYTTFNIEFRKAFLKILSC
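Cells plated overnight at 1500 cells/well, then exposed to library compounds with dopamine controls for 90 minutes at 37 degrees C. DiscoveRx reagent added for 30–60 minutes at room temperature; luminescence read, quantitative HTS format.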
TDP1 cell noCPT: qHTS for Inhibitors of human tyrosyl-DNA phosphodiesterase 1 (TDP1): qHTS in cells in absence of CPT; AID 686978, 2013; actives 15% (n = 420,000); Potency, µM (titrated, usually from 46.2 µM), hits mostly inhibitors; DT40 Tdp1-/- hTDP1 cells, no CPT, ATP luminescence, 48 h; also: nearly all actives have a fitted effect of over 55% in size
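DT40 Tdp1-/-;hTDP1 cells, no CPT (DMSO vehicle only), 400 cells/well; compounds pin-transferred; ≥48 hr, 37 °C; CellTiter-Glo 30 min RT dark, luminescence read.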
DT40 TDP1 CPT: DT40-hTDP1 cell growth loss with CPT; chicken DT40 Tdp1-/-;hTDP1 cells + 20 nM CPT, ATP luminescence, 48 h; Potency, µM (doses to about 46.2 µM), usual class: inhibitors; actives 12% (n = 420,000); AID 686979; also: nearly all actives have a fitted effect of over 55% in size
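Cell growth measured by CellTiter-Glo luminescence after a minimum 48 h, 37 C compound exposure with 20 nM CPT in Tdp1-knockout DT40 cells stably expressing hTDP1, seeded 400/well; qHTS titration format.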
IL1B secr inh: blocks inflammasome-driven IL-1 beta release | THP-1 LPS/ATP IL-1B secretion, AlphaLISA, 16 h; active compounds read low | activity change, % at 57.5 µM | actives 4.7% (n = 360,000) | AID 743279; in the data active = activity change below about -50%; inconclusive = mostly about -30% to -49%
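THP-1 cells pretreated 1 hr with compounds (up to 57.5 uM final), then stimulated with LPS (250 ng/mL final) plus ATP (1.25 mM final); secreted IL-1B measured by AlphaLISA after 16 hr, decreased signal indicating inhibition.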
ClpP mod: qHTS Assay for Activators of ClpP; Potency, µM (doses to about 57.5 µM); ATP-dependent Clp protease proteolytic subunit (Bacillus subtilis (strain 168)), P80244; AID 651965, 2013; purified B. subtilis ClpP, FRET peptide cleavage, 20 min; actives 1.9% (n = 340,000); active = well fitted falling curve with a large enough effect; inconclusive = small, poorly fitted or top-dose-only effect; inactive = no such curve, though single readings can be large or run the other way; also: the source files actives as falling curves though it sought activators and does not explain the sign; nearly all actives have a fitted effect of over 65% in size
Target sequence (P80244 whole entry, looked up): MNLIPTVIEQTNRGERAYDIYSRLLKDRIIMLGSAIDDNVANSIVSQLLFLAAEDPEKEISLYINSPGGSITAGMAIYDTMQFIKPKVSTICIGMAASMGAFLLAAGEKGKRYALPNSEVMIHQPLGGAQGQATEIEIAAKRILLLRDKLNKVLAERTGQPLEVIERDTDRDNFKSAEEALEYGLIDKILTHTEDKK
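Purified B. subtilis ClpP, 10 microg/mL final in Tris/HCl pH8 with KCl, BSA, glycerol and Tween-20, cleaved an Abz/nitrotyrosine-quenched decapeptide. Fluorescence (ex 320, em 430) was read at 0 and 20 min at room temperature. Delta was normalized to 5.8 microM ADEP and DMSO/no-enzyme controls.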
DRD3 agonist: activates the human D3 dopamine receptor. max activation, %. D3R DiscoveRx beta-arrestin cells, luminescence, 90 min. actives 0.58% (n = 410,000); in the data active = max activation above about 30%
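Agonist mode: compounds and dopamine controls were applied to plated cells for 90 min at 37 degrees C after an overnight attachment at 1500 cells/well. Luminescent read-out followed 30 - 60 minutes at room temperature with DiscoveRx detection reagent.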
A number is an active result. Shown are actives, neighbours in structure and some others; about 21% of the full set was active somewhere. Unless noted, calls follow the shape of the dose curve; as a rule, active = well fitted inhibition curve with a large enough effect; inconclusive = small, poorly fitted or top-dose-only effect; inactive = flat fitted curve, though single readings scatter.

CC(c1nc2ccccc2[nH]1)n1c(=O)c(-c2cccs2)nc2ccccc21 (stereo unspecified) was read as D3 antag inactive, TDP1 cell noCPT inconclusive, DT40 TDP1 CPT inconclusive, IL1B secr inh inconclusive, ClpP mod 22µM and DRD3 agonist inactive.
`COC(=O)N/N=C/c1cn(Cc2ccc(Cl)cc2Cl)c2ccccc12` gave D3 antag inactive, TDP1 cell noCPT inconclusive, DT40 TDP1 CPT inconclusive, IL1B secr inh inactive, ClpP mod inactive and DRD3 agonist inactive.
`COc1ccc(Cn2c(C(=O)O)c(CNCCc3cccs3)c3ccc(C)cc32)cc1` gave TDP1 cell noCPT 23.1µM, DT40 TDP1 CPT inconclusive, ClpP mod inactive and DRD3 agonist inactive.
Screening O=C(Cn1nc(-c2ccc(Cl)cc2)c2ccccc2c1=O)Nc1cccc(C(F)(F)F)c1 returned TDP1 cell noCPT inconclusive, DT40 TDP1 CPT inconclusive, ClpP mod inactive and DRD3 agonist inactive.
`COc1ccc(N(CC(=O)NCCC2=CCCCC2)S(=O)(=O)c2ccc(C)cc2)cc1OC` gave D3 antag inactive, TDP1 cell noCPT inconclusive, DT40 TDP1 CPT inactive, IL1B secr inh inactive and DRD3 agonist inactive.
Cc1nc2c(cnn2CCO)c(=O)[nH]1 was read as D3 antag inactive, TDP1 cell noCPT inactive, DT40 TDP1 CPT inactive, IL1B secr inh inactive and DRD3 agonist inactive.
`COc1ccc2[nH]c(C(=O)O)c(CCN3C(=O)c4cccc([N+](=O)[O-])c4C3=O)c2c1` gave D3 antag inactive, TDP1 cell noCPT inactive, DT40 TDP1 CPT inactive, IL1B secr inh inactive, ClpP mod inactive and DRD3 agonist inactive.
Screening CN(C)CCNC(=O)c1cccc(-c2cnc3c(NC=O)cc(-c4cc(F)c(F)c(F)c4)cn23)c1 returned D3 antag inactive, TDP1 cell noCPT 3.26µM, DT40 TDP1 CPT 4.11µM, IL1B secr inh inactive, ClpP mod inactive and DRD3 agonist inactive.
`Cn1ccnc1SCC(=O)Nc1ccc(Br)cc1C(F)(F)F` gave D3 antag inactive, TDP1 cell noCPT inactive, DT40 TDP1 CPT inactive, IL1B secr inh inactive, ClpP mod inactive and DRD3 agonist inactive.
For Cc1ccc(-c2nn(CCC(=O)O)cc2/C=C\C(=O)c2ccc(Br)cc2)cc1 the results were D3 antag inactive, TDP1 cell noCPT inconclusive, DT40 TDP1 CPT 12µM, IL1B secr inh inactive, ClpP mod inactive and DRD3 agonist inactive.
CC1(C)CC(=O)C2=C(C1)Oc1nc3ccccc3cc1C2C(C#N)C#N (stereo unspecified) was read as D3 antag inconclusive, TDP1 cell noCPT 4.11µM, DT40 TDP1 CPT 2.91µM, IL1B secr inh -93.0, ClpP mod inactive and DRD3 agonist inactive.
`CCN(CC)c1ncnc2c1cnn2Cc1ccc(Cl)cc1` gave D3 antag inactive, TDP1 cell noCPT inconclusive, DT40 TDP1 CPT 21µM, IL1B secr inh inconclusive, ClpP mod inconclusive and DRD3 agonist inactive.
Screening NS(=O)(=O)c1ccc(CCNC(=O)C(=O)NCC2OCCN2S(=O)(=O)c2ccc(Cl)cc2)cc1 (stereo unspecified) returned D3 antag inactive, TDP1 cell noCPT inconclusive, DT40 TDP1 CPT 23µM, IL1B secr inh inactive, ClpP mod inactive and DRD3 agonist inactive.
`COc1ccc(-c2ccnc3nc(N4CCOCC4)nn23)cc1` gave D3 antag inactive, TDP1 cell noCPT inactive, DT40 TDP1 CPT inactive, IL1B secr inh inactive, ClpP mod 15.8µM and DRD3 agonist inactive.
For Cc1ccc(CC(=O)Nc2nc3ccccc3[nH]2)cc1C the results were D3 antag inactive, TDP1 cell noCPT 1.8µM, DT40 TDP1 CPT 3.5µM, IL1B secr inh inactive, ClpP mod inactive and DRD3 agonist inactive.
COc1ccc(C(O)c2ncc(-c3ccccc3F)[nH]2)cc1 (stereo unspecified) was read as D3 antag inactive, TDP1 cell noCPT inactive, DT40 TDP1 CPT inconclusive, IL1B secr inh inactive, ClpP mod inactive and DRD3 agonist inactive.
For CC1(C)CC(NC(=O)c2ccc(F)cc2)CC(C)(C)N1 the results were D3 antag inactive, TDP1 cell noCPT inactive, DT40 TDP1 CPT inactive, IL1B secr inh inactive, ClpP mod inactive and DRD3 agonist inactive.
`NCC(O)c1ccc(O)c(O)c1` (stereo unspecified) gave D3 antag inactive, TDP1 cell noCPT inactive, DT40 TDP1 CPT inactive, IL1B secr inh inactive, ClpP mod inactive and DRD3 agonist inactive.
For CCOC(=O)C1CCN(S(=O)(=O)c2ccc3c(c2)CC(C)N3C(=O)C2CCC2)CC1 (stereo unspecified) the results were D3 antag inactive, TDP1 cell noCPT inconclusive, DT40 TDP1 CPT inactive, IL1B secr inh inactive, ClpP mod inactive and DRD3 agonist inactive.
For COC(=O)C1CCN(Cc2ccc(C)cc2)CC1 the results were D3 antag inconclusive, TDP1 cell noCPT inactive, DT40 TDP1 CPT inactive, IL1B secr inh inactive, ClpP mod inactive and DRD3 agonist inactive.
`Cc1ccc(CNC(=O)CSc2c3c(nc4cc(Cl)ccc24)CCCC3)o1` gave D3 antag -76, TDP1 cell noCPT inconclusive, DT40 TDP1 CPT inconclusive, IL1B secr inh -68, ClpP mod inactive and DRD3 agonist inactive.
Screening O=C(NCCc1ccccc1)C1CCN(c2ncccn2)CC1 returned D3 antag inactive, TDP1 cell noCPT inactive, DT40 TDP1 CPT inconclusive, IL1B secr inh inactive and DRD3 agonist inactive.
Cc1ccccc1OC(C)C(=O)N1CCC(Cc2ccccc2)CC1 (stereo unspecified) was read as D3 antag inactive, TDP1 cell noCPT inconclusive, DT40 TDP1 CPT inconclusive, IL1B secr inh -55, ClpP mod inactive and DRD3 agonist inactive.
`CCOc1ccc(NC(=O)CC(C)O)cc1` (stereo unspecified) gave TDP1 cell noCPT inactive, DT40 TDP1 CPT inactive and DRD3 agonist inactive.
Screening CCn1c(=O)c2cc(C(=O)Nc3ccccc3OC)sc2c2ccccc21 returned D3 antag inactive, TDP1 cell noCPT 21µM, DT40 TDP1 CPT 15µM, IL1B secr inh inactive, ClpP mod inactive and DRD3 agonist inactive.
Cc1ccc(NC(=O)NCc2cccnc2)cc1 was read as D3 antag inactive, TDP1 cell noCPT inactive, DT40 TDP1 CPT inactive, IL1B secr inh -53.0, ClpP mod inactive and DRD3 agonist inactive.
CN1CCC(N(C)S(=O)(=O)c2ccc(NC(=O)COc3ccc(Br)cc3Cl)cc2)CC1 was read as D3 antag inactive, TDP1 cell noCPT 16.4µM, DT40 TDP1 CPT 25.9µM, IL1B secr inh -62.7 and DRD3 agonist inactive.
Screening O=C(C1=C(O)C(=O)N(c2nc3ccc(Cl)cc3s2)C1c1ccco1)c1ccco1 (stereo unspecified) returned D3 antag inactive, TDP1 cell noCPT 2.3µM, DT40 TDP1 CPT inconclusive, IL1B secr inh inactive, ClpP mod inactive and DRD3 agonist inactive.
Cc1ccc(S(=O)(=O)Nc2c(C)nc3nc(C)[nH]n3c2=O)cc1 was read as D3 antag inactive, TDP1 cell noCPT inactive, DT40 TDP1 CPT inactive, IL1B secr inh inactive and DRD3 agonist inactive.

Source: PubChem BioAssay (National Center for Advancing Translational Sciences (NCATS))
